# Results filed as inconclusive are left out. Unmarked numbers belong to inactive results. Active and inactive are the calls of the source. The call rests on the fitted dose curve.
# Target: Progesterone receptor (Homo sapiens) (UniProt P06401)
# Test: qHTS assay to identify small molecule agonists of the progesterone receptor (PR) signaling pathway (AID 1346784); further: nearly all actives have a fitted effect of over 30% in size
# Details: PR-UAS-bla HEK293T, beta-lactamase FRET ratio, 16 h; series mostly up to 92.4 µM; activation: at the top concentration
# Text: U.S. Tox21 Program National Center for Advancing Translational Sciences [NCATS] NIH Chemical Genomics Center [NCGC] U.S. Environmental Protection Agency [EPA] National Institutes of Environmental Health Sciences [NIEHS] National Toxicology Program [NTP] U.S. Food and Drug Administration [FDA] […] Endocrine disrupting chemicals (EDCs) and their interactions with steroid hormone receptors like PR causes disruption of normal endocrine function. To identify the compounds that activate PR signaling, a PR-UAS-bla GripTite cell line i.e. PR-UAS-bla HEK 293T (Invitrogen, Carlsbad, CA, USA) containing a beta-lactamase reporter gene under the control of an Upstream Activator Sequence (UAS) was used to screen Tox21 10K compound library.
# Tox21 Assay Protocol Summary: PR-UAS-bla HEK 293T cells were dispensed at 3,000 cells/5 uL of assay medium containing 2% charcoal stripped FBS per well into black wall/clear-bottom 1536-well plates using a Multidrop Combi (ThermoFisher Scientific, Waltham, MA) dispenser. After the assay plates were incubated at a 37C and 5% CO2 for 6hr, 23 nL of compounds dissolved in DMSO, positive controls or DMSO only was transferred to the assay plate by a Pintool station (Kalypsys, San Diego, CA). The plates were incubated at 37C and 5% CO2 for 16hr. Then 1 uL of LiveBLAzer B/G FRET substrate was added using a BioRAPTR FRD (Flying Reagent Dispenser, Aurora Discovery, San Diego, CA). After the plates were incubated at room temperature for 2 hours, fluorescence intensity was measured by an Envision plate reader (PerkinElmer, Shelton, CT).
# On the % scale 0 is the no-effect control and ±100 the full control effect; potency means the concentration at half of the fitted maximal effect.
# Progesterone receptor (Homo sapiens), sequence (P06401 whole entry, looked up): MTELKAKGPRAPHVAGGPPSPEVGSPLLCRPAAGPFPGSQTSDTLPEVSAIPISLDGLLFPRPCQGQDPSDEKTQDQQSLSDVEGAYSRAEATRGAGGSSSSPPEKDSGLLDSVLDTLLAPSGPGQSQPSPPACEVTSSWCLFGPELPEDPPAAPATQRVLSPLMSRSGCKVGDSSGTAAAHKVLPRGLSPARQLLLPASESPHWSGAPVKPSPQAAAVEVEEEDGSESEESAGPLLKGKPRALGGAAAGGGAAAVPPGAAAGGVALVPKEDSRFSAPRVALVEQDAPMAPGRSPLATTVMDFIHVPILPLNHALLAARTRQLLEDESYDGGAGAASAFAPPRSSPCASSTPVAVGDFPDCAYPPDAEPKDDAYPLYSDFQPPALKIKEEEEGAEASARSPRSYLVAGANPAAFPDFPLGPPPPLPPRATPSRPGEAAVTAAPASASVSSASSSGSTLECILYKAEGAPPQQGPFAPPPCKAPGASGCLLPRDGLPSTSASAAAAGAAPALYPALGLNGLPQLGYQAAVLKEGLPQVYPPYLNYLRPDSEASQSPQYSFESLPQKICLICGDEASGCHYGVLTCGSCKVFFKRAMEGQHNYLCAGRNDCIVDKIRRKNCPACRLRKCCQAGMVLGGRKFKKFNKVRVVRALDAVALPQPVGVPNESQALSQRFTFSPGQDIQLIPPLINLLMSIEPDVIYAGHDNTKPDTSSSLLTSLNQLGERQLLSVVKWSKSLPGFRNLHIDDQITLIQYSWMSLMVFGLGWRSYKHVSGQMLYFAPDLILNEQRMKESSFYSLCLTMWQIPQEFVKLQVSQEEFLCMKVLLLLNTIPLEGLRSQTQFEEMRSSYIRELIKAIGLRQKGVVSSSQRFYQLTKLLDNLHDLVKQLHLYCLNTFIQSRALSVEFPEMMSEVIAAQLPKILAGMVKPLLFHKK
SMILES,activation,Potency
CCOc1c(N2CCOCC2)cnn(C)c1=O,-0.765% [at 42.5 µM],
CCOC(=O)c1cnc2c(cnn2CC)c1NN=C(C)C,2% [at 42.5 µM],
CCC(=O)OCc1ccccc1,0.682%,
N[C@H](C(=O)O)[C@@H](O)c1ccc(O)c(O)c1,-0.935% [at 42.5 µM],
CC12CCC(C(=O)C1=O)C2(C)C (stereo not given),0.848%,
CC1=C(C/C=C(\C)CCC[C@H](C)CCC[C@H](C)CCCC(C)C)C(=O)c2ccccc2C1=O,-0.641% [at 42.5 µM],
O=C(O)CNC(=O)c1ccc(CO)o1,0.0551%,
CCNS(=O)(=O)c1ccc(C)cc1,-0.233%,
O=S(=O)(O)c1cccc2c(S(=O)(=O)O)cccc12,-0.904%,
CCCCc1nc(Cl)c(CO)n1Cc1ccc(-c2ccccc2-c2nn[nH]n2)cc1,-1.31% [at 42.5 µM],
C[N+]1(C)[C@@H]2CC(OC(=O)[C@H](CO)c3ccccc3)C[C@H]1[C@@H]1O[C@@H]12 (stereo not given in full),-2.65% [at 42.5 µM],
CCO[Si](OCC)(OCC)c1ccccc1,-0.362%,
CN(C)CCN(C)CCN(C)C,0.447%,
O=C(O)CCSCCC(=O)O,-0.584%,
CCCCc1ccc2c(n1)[C@@H](c1ccc(OC)cc1C[C@H](C)C(=O)O)[C@H](C(=O)O)[C@H]2c1ccc2c(c1)OCO2,-2.05%,
CC(=O)NC(=O)c1ccccc1O,0.628% [at 42.5 µM],
CC(C#N)(CCC(=O)O)N=NC(C)(C#N)CCC(=O)O (stereo not given),0.438%,
CO[C@@]1(NC(=O)C(C(=O)O)c2ccc(O)cc2)C(=O)N2C(C(=O)O)=C(CSc3nnnn3C)CO[C@@H]21 (stereo not given in full),0.82% [at 42.5 µM],
O=C(CO)[C@@H](O)[C@H](O)[C@@H](O)CO,-0.19% [at 42.5 µM],
CCC(C)(CN(C)C)OC(=O)c1ccccc1 (stereo not given),-0.759% [at 42.5 µM],

SMILES,activation,Potency
C=C[Si](OC(C)=O)(OC(C)=O)OC(C)=O,0.513%,
COc1cc2c(cc1OC)-c1cc3ccc(OC)c(OC)c3c[n+]1CC2,-4.18%,
CC1=CCC(O)(C(C)C)CC1 (stereo not given),2.18%,
CCN[C@H]1C[C@H](C)S(=O)(=O)c2sc(S(N)(=O)=O)cc21,1.23% [at 42.5 µM],
c1coc(CNc2ncnc3nc[nH]c23)c1,0.452%,
c1ccc2sc(SN3CCOCC3)nc2c1,-1.45% [at 42.5 µM],
CO[Si](C)(OC)c1ccccc1,2.86%,
CN(C)C(=O)Oc1ccc[n+](C)c1,0.0206% [at 42.5 µM],
CCCO[Si](OCCC)(OCCC)OCCC,0.902%,
Cc1ncc(COP(=O)(O)O)c(C=O)c1O,2.71% [at 42.5 µM],
Cc1ccccc1N=C(N)N=C(N)N,-0.713%,
O=C(O)CCCC[P+](c1ccccc1)(c1ccccc1)c1ccccc1,0.26% [at 42.5 µM],
CCCCN1C=CN(C)C1,,2.46 µM (active)
Nc1ccncc1N,3.27% [at 42.5 µM],
CCOc1ccc2nc(S(N)(=O)=O)sc2c1,0.564% [at 42.5 µM],
C=COCC1CCC(COC=C)CC1 (stereo not given),0.39%,
O=C(O)c1cn(C2CC2)c2cc(N3CCNCC3)c(F)cc2c1=O,3.59% [at 42.5 µM],
CCCCCCCC1CCCC1=O (stereo not given),-1.4%,
COc1ccc2cc1Oc1cc3c(cc1OC)CC[N+](C)(C)[C@H]3Cc1ccc(cc1)Oc1c(OC)c(OC)cc3c1[C@@H](C2)[N+](C)(C)CC3,-2.62% [at 42.5 µM],
Cc1cccc(C)c1NC(=O)CC12CCCN1CCC2,-0.0074% [at 42.5 µM],
